# Sampled rows, rich in hits. Any-hit rate of the full collection: about 7.6%.
# KB-V1 MDR tox – KB-V1 MDR subline cytotoxicity | actives 3.4% (n = 400,000) | AID 1347076 | Potency, µM (top dose mostly 46.1 µM), usual class: cytotoxic | KB-V1 MDR cells viability, CellTiter-Glo, 72 h; note: potency is the fitted concentration of half-maximal effect; % is set by controls: 0 for no effect and ±100 for the full control effect; nearly all actives have a fitted effect of over 60% in size
#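 Luminescent ATP read-out (CellTiter-Glo, 10 min) measures survival of drug-selected KB-V1 MDR cells after 72 h, 37 degrees C compound exposure. Medium: phenol-red-free DMEM, 10% FBS. Values from fitted concentration-response curves.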
# SW480 rerep – induces DNA re-replication in SW480 colon adenocarcinoma cells; SW480 DNA re-replication, Hoechst DNA content imaging, 48 h; Potency, µM (top dose mostly 46.1 µM), for the others: at the highest dose re-replication activation, hits mostly activators; actives 1.8% (n = 340,000); note: potency is the fitted concentration of half-maximal effect; % of control where 0% means no effect; nearly all actives have a fitted effect of over 55% in size
#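 Compounds, transferred as 23 nL by pin tool, were incubated with cells for 48 hr; DNA content per nucleus was then quantified by Hoechst staining and fluorescence plate imaging.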
# hERG WT inh – blocks the wildtype human KCNH2 potassium channel; activity change, % at 1.84 µM; U2OS, BacMam KCNH2, thallium flux FluxOr; hits give low values; actives 0.37% (n = 340,000); Q12809;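 active = maximum activity change below -70%; inconclusive = maximum activity change between -70% and -50%; inactive = maximum activity change above -50%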; note: % is set by controls: 0 for no effect and ±100 for the full control effect
#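 U2OS cells were transduced with wild-type KCNH2 virus (2.03 x 10^8 / mL) for 4 h at room temperature, then cultured overnight at 37 C. Thallium flux was read with FluxOr dye. Rate constants were normalized to DMSO controls.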
# KCNH2 3.1 block – KCNH2 3.1 (human) potassium channel inhibition. activity change, % (tested at about 1.8 µM). U2OS KCNH2 3.1, thallium flux FluxOr; hits give low values. actives 0.95% (n = 340,000);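 active = maximum activity change below -70%; inconclusive = maximum activity change from -70% to -50%; inactive = maximum activity change above -50%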;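 note: thallium influx rate constant from kinetic fluorescence after stimulation buffer; % is set by controls: 0 for no effect and ±100 for the full control effect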
#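 Channel expression came from 3.1 mutant virus (1.77 x 10^8 /mL) applied to suspended U2OS cells for 4 h. Flux was tracked with FluxOr dye plus Red40 quencher, and kinetic rate constants normalized to controls.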
# KB-3-1 cytotox – kills parental KB-3-1 adenocarcinoma cells; KB-3-1 viability, CellTiter-Glo ATP luminescence, 72 h; Potency, µM (top dose mostly 46.1 µM), most hits filed as cytotoxic; actives 1.4% (n = 400,000); note: potency is the fitted concentration of half-maximal effect; % is set by controls: 0 for no effect and ±100 for the full control effect; nearly all actives have a fitted effect of over 60% in size
#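 Here the drug-naive KB-3-1 line serves as comparator for MDR sub-line selectivity; cells received compound titrations, 72 h at 37 °C, then CellTiter-Glo readout.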
# MCF10A rereplic – inducers of DNA re-replication in MCF 10A breast cells; MCF 10A DNA re-replication, Hoechst nuclear intensity, 48 h; Potency, µM (top dose mostly 46.1 µM), for the others: at the highest dose activity, positive = re-replication, usual class: activators; actives 2.9% (n = 350,000); note: potency is the fitted concentration of half-maximal effect; % of control where 0% means no effect; nearly all actives have a fitted effect of over 50% in size
# An asterisk follows results filed as active; i = inactive; u = inconclusive; x = no result shown; [ ] = another dose, or the depositor's remark. Unless noted, calls come from the whole dose curve; as a rule, active = well fitted curve in the direction sought with a large enough effect; inconclusive = small, poorly fitted or top-dose-only effect, or another doubt; inactive = no such curve, though single readings can be large; an effect the other way counts as inactive or inconclusive.
SMILES,KB-V1 MDR tox,SW480 rerep,hERG WT inh,KCNH2 3.1 block,KB-3-1 cytotox,MCF10A rereplic
CC(=O)c1cc(F)ccc1OCC(=O)Nc1ccc2c(c1)OCO2,i,11.6%,22.3,22.3,i,-0.2%
O=C(N/C(=C\c1ccc(Br)cc1)c1nc2ccccc2[nH]1)c1ccco1,i,u,-2.3,-4.9,i,16.7%
O=c1[nH]c2cc3c(cc2cc1CN(CCc1ccccc1)C(=S)NCCCN1CCOCC1)OCCO3,i,u,16.5,-12.6,u,u
O=C1C(SCCO)=C(SCCO)C(=O)c2ccccc21,u,-12.5%,6.7,2.6,u,6.3%
Cc1cccc(NC(=O)CNC(=O)C23CC4CC(CC(Cl)(C4)C2)C3)n1,u,-0.4%,7.3,14.2,i,3.2%
Cc1cccc(-c2nc(Cn3c(SCc4cc(C)ccc4C)nc4ccncc43)c(C)o2)c1,i,x,x,x,i,x
CCc1cc(=O)oc2cc(C)c3c(-c4ccc(F)cc4)coc3c12,u,x,x,x,i,x
CC(C)OC(=O)CSc1nnc(-c2cccnc2)n1Cc1ccccc1,20.6µM*,-0.5%,7.3,7.5,i,0.2%
CCC1CCCCN1C(=O)c1cc(COc2ccc3ncccc3c2)on1 (stereo not drawn),1.64µM*,-13.8%,7.6,24.1,4.11µM*,-0.2%
Cc1ccc(S(=O)(=O)Oc2ccccc2/C=N/Nc2ccc(C(=O)O)cc2)cc1,u,u,3.5,23.2,i,18.4µM*
Cc1cccc(C)c1NC(=O)CCCSc1nnc(-c2ccc(Cl)cc2)n1-c1ccccc1,2.91µM*,u,1.4,1.8,4.11µM*,u
CCOc1ccc(NC(=O)c2sc(-n3nc(C)c(CCC(C)C)c3C)nc2C)cc1,i,x,x,x,i,x
Cc1ccc(-n2nc(C)c3c(C)c(CCC(=O)NCc4ccccc4)c(C)nc32)cc1,i,0.2%,-3.6,-107.3*,i,-2.2%
Cc1ccc(-c2csc(/C(C#N)=C(\O)CCl)n2)cc1,i,6.1%,4.3,-18.3,i,16.4µM*
Cc1onc(-c2ccccc2)c1C(=O)Nc1sccc1C#N,i,0.9%,1.8,-15.6,i,7.0%
Cc1cc(C)n(-c2ccc(C(=O)NCC(c3ccco3)N3CCCC3)cc2)n1 (stereo not drawn),i,u,5.2,-1.1,i,u
Cn1c(SCc2cccc([N+](=O)[O-])c2)nc2ccccc2c1=O,2.59µM*,11.0%,4.1,-15.5,u,u
O=C(CSc1ccc(-c2ccc(F)cc2)nn1)N1CCCCC1,i,5.9%,x,14.4,i,17.1%
Brc1ccc(OCc2ccccc2)c(CNCc2ccncc2)c1,16.4µM*,u,0.5,-0.7,u,u
CNC(=O)Cn1nc(-c2ccc(C)cc2)c2ccccc2c1=O,i,u,9.6,13.4,i,8.4%
CCn1c(SCC(=O)N/N=C/C(C)=C/c2ccco2)nnc1-c1ccccc1,14.6µM*,4.8%,3.7,-12.3,i,24.6%
Cc1nc(C)c(C(=O)NCc2ccccc2Cl)o1,20.6µM*,-3.3%,-21.5,3.7,u,1.2%
COc1cc(CCC(=O)Nc2cccc(S(=O)(=O)N(C)C)c2)cc(OC)c1OC,20.6µM*,u,1.7,8.9,i,-1.5%
COc1ccc(NCc2ccccc2[N+](=O)[O-])cc1OC,20.6µM*,19.0%,1.7,-9.5,i,u
COc1cc2nc(NC(=O)c3ccc(S(=O)(=O)N4CCc5ccccc54)cc3)sc2cc1OC,7.31µM*,x,x,x,u,x

# Bioassay records: PubChem, National Center for Advancing Translational Sciences (NCATS)
